Calls of active or inactive are those of the source. The rule behind the calls is not given here.

The target in this assay is Protein deacetylase HDAC6 (Homo sapiens) (UniProt Q9UBN7). The assay is described as follows: HDAC6 deacetylase inhibition, profiling panel, selectivity assay for E-cadherin restoration project, biochemical, human (AID 651906).
Protein deacetylase HDAC6 (Homo sapiens), sequence (Q9UBN7 whole entry, looked up): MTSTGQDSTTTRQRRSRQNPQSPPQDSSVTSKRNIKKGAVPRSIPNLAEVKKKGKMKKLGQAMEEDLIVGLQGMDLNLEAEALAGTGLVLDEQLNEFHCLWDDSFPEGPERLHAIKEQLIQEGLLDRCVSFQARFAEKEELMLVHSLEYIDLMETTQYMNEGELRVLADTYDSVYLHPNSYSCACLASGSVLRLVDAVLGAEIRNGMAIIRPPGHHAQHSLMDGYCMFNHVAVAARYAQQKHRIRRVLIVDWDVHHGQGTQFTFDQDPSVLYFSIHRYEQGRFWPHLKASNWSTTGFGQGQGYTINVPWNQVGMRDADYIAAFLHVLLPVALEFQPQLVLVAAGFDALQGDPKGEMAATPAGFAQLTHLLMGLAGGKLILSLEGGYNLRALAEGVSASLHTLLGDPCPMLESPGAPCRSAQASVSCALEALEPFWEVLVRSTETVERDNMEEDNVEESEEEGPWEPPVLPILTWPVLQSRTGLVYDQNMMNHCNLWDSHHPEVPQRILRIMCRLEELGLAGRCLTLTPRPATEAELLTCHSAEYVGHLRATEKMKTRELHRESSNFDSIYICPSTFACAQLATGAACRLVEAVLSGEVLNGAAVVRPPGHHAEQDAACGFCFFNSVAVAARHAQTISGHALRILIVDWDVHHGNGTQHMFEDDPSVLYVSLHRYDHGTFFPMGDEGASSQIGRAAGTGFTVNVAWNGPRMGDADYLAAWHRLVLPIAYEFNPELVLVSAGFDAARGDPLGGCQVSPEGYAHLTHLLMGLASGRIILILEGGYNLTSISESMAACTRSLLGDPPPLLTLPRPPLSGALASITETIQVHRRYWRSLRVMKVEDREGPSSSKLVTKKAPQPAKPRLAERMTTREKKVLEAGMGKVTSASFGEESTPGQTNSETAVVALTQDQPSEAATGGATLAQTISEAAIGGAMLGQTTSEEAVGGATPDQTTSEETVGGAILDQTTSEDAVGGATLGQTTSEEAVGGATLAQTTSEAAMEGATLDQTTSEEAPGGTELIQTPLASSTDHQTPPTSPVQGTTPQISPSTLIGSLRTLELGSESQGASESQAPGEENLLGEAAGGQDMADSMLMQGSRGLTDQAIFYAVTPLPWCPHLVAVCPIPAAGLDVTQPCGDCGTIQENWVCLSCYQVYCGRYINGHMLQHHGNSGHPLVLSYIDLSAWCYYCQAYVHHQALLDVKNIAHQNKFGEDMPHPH

For `O=C(NCCCNC(=O)c1ccc[nH]c1=O)c1cc(-c2ccccc2)on1`, the outcome was inactive.

(Values after PubChem BioAssay AID651906 (Vanderbilt Specialized Chemistry Center, 2012).)
